The values below come from PubChem BioAssay (NCATS).

Structures are written as SMILES. Records with an inconclusive call do not appear. Unmarked numbers belong to inactive results. Calls of active or inactive are those of the source. Calls follow the shape of the dose curve; as a rule, active = well fitted curve in the direction sought with a large enough effect; inconclusive = small, poorly fitted or top-dose-only effect, or another doubt; inactive = no such curve, though single readings can be large; an effect the other way counts as inactive or inconclusive.

The first assay is described as follows: qHTS for Inhibitors of Plasmodium falciparum (DD2) proliferation (AID 504314).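 Also: parasite DNA measured by SYBR Green fluorescence after red cell lysis; plate controls were DMSO vehicle for no effect and artemisinin wells for full effect.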 Particulars: P. falciparum Dd2 in erythrocytes, SYBR Green growth, 72 h; series mostly up to 6.11 µM; activity, negative = inhibition: at the top concentration. In outline: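 P. falciparum Dd2 is grown in erythrocytes with test compound for 72 h at 37C under 5% CO2. Growth is scored by SYBR Green I fluorescence after detergent lysis, relative to artemisinin (0.29 uM) and DMSO controls.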
In general terms: In qHTS, concentration-response curves come from the screen itself.
On to `CCCCCCCC1=Cc2ccccc2C(C(C(=O)OC)C(=O)OC)N1C(=O)OC` (stereo not given), for which the Potency result was “inactive”.

Regarding `COCOc1c2c(c(OCOC)c3c(OCOC)cccc13)C(=NNS(=O)(=O)c1ccc(C)cc1)C1=C2CCCC1`, the “activity, negative = inhibition” value was -11.4%.

For `COc1ccc2c(c1)[C@@]1(OCCC=C[C@@H]1C)C(=O)N2Cc1ccc(F)cc1`, the “activity, negative = inhibition” value is -12.1%.

For `COC1=C[C@H](C(=O)NCc2ccccn2)[C@@]2(C)Cc3ccccc3[C@@H]2CC1=O`, the “activity, negative = inhibition” value is -11.1%.

As to `CC(C)=CCCC(C)=CCN1C(=O)[C@@]2(C[C@@H](C)C[C@@H](C)O2)c2ccccc21`, the “activity, negative = inhibition” value was -16.2%.

Take `CCOC(=O)C1(C(=O)OCC)CC2=C(C=CC3=C(C=C2)CC(C(=O)OCC)(C(=O)OCC)C3)C1`: the “activity, negative = inhibition” value is -2.61%.

In the case of `COc1ccc2c(c1)[C@@H](NC(=O)C(F)(F)F)C1CCCCC21c1ccccc1` (stereo not given in full), the “activity, negative = inhibition” value was -9.09%.

Turning to `CC(Nc1oc(-c2ccccc2)nc1-c1ccccc1)c1ccccc1` (stereo not given), the “activity, negative = inhibition” value was -8.26%.

Take `CC1=C[C@@H](C)O[C@@]2(C1)C(=O)Nc1cccc(Br)c12`: the “activity, negative = inhibition” value was -13.8%.

In the case of `C[C@@H]1C[C@H]2[C@@H](C)C(=O)N3[C@@H](C[C@@H](C)[C@@H]3c3ccccc3)[C@@H](C)C(=O)N2[C@H]1c1ccccc1`, the “activity, negative = inhibition” value was -11.8%.

`COc1ccc(-c2nc3c(c4c2C[C@H](c2ccccc2)OC4)CN(S(=O)(=O)c2ccc(NC(C)=O)cc2)CC3)c(C)c1`: the activity, negative = inhibition is -0.765% [at 1.12 µM].

`CC1(OC(=O)C2CCCC2)C(=O)C=C2C=C(c3ccc(C#N)cc3)OC=C2C1=O` (stereo not given): the “activity, negative = inhibition” value is -2.52%.

Consider `COCC=CC1=CC2=CC(=O)C(C)(OC(=O)c3cnc4ccccc4n3)C(=O)C2=CN1CC(C)C` (stereo not given), for which the “activity, negative = inhibition” value was -9.39%.

Regarding `CC(C)=CCCC(C)=CCON=C1C[C@@H](O)[C@@H](O)[C@@H]2[C@H]3C(=O)N(C[C@@H]4CCCO4)C(=O)[C@@H]3CC[C@@H]12`, the “activity, negative = inhibition” value is -8.62%.

For the molecule `C=CCN1C(=O)CC[C@@]23C1=NC(C(=O)OC)=C(C(=O)OC)[C@@H]2N(CC#CC)c1ccccc13`, the “activity, negative = inhibition” value was -12%.

For the molecule `CC(C)=CCCC(C)=CCN1C(=O)[C@]2(OCCC=C[C@H]2C)c2ccccc21`, the “activity, negative = inhibition” value was -24.3%.

Regarding `COc1ccc2c(c1)C(=O)[C@H](OC(=O)N[C@H]1CCCc3ccccc31)[C@@H](c1ccc(OC)c(Br)c1)O2`, the “activity, negative = inhibition” value is -13.7%.

As to `COC(=O)CCCC1=CC2=CC(=O)C(C)(OC(=O)c3cccs3)C(=O)C2=CN1C1CC1` (stereo not given), the “activity, negative = inhibition” value was -11.3%.

As for `CCCCCCCC1=Cc2ccc(F)cc2C(C(C(=O)OC)C(=O)OC)N1C(=O)OC` (stereo not given), the activity, negative = inhibition was -0.0199% [at 1.12 µM].

`C=C(C)C1CC23C(=O)[C@]4(C(=O)c5ccccc5)C[C@@]5(C)CCC(CC2C1(C)C)(C4=O)[C@@]35OC` (stereo not given in full): the “activity, negative = inhibition” value is -12.2%.

For `CCC=C1C(=O)[C@]2(C(=O)c3ccccc3)C[C@H]3CCC(CCC)(C2=O)[C@@]13OC`, the “activity, negative = inhibition” value is -7.25%.

For `CC1=CC[C@@H](COc2ccccc2)O[C@@]2(C1)C(=O)Nc1ccccc12`, the “activity, negative = inhibition” value was -12.1%.

Take `COC1=C[C@H](C(=O)N2CCCC2)[C@H](C)[C@@H](c2ccccc2)CC1=O`: the “activity, negative = inhibition” value was -14.1%.

On to `CCOC(=O)CCN1C(=O)[C@@H]2[C@H]3[C@H](O)[C@H](O)CC(=NNC(=O)OCc4ccccc4)[C@@H]3CC[C@H]2C1=O`, for which the “activity, negative = inhibition” value is -7.8%.

In the case of `C=CCN1c2ccccc2[C@]23CCC(=O)N(CCc4ccccn4)C2=NC(C(=O)OC)=C(C(=O)OC)[C@H]13`, the “activity, negative = inhibition” value is -4.12%.

As for `C[C@H](NC(=O)N1CCc2nc(-c3ccccc3)c3c(c2C1)CO[C@@H](C)C3)c1ccccc1`, the activity, negative = inhibition was 3.91% [at 1.12 µM].

As to `CC12C=C(C=Cc3ccc(C(F)(F)F)cc3)C(C)(C1)C(c1ccc(C(F)(F)F)cc1)CC2=O` (stereo not given), the “activity, negative = inhibition” value is -8.4%.

Take `COc1ccc(COC(=O)NN=C2C[C@@H](O)[C@@H](O)[C@@H]3[C@H]4C(=O)N(c5cccc(Oc6ccccc6)c5)C(=O)[C@@H]4CC[C@H]23)cc1`: the “activity, negative = inhibition” value is -9.84%.

Regarding `CC(=O)c1ccc(OCc2ccccc2)c(C)c1O`, the “activity, negative = inhibition” value is -9.95%.

Regarding `C=CCCCC=C(C)[C@H](OCc1ccc(OC)cc1)[C@H](CCC=C(C)C(N)=O)OC`, the “activity, negative = inhibition” value was -9.21%.

As for `COc1cc(C(CC2=C(c3ccccc3)Cc3ccccc32)NC(=O)C(F)(F)F)cc(OC)c1OC` (stereo not given), the “activity, negative = inhibition” value is -12.1%.

Consider `CCCCCCCC1=Cc2ccccc2C(CC(=O)c2ccccc2)N1C(=O)OC` (stereo not given), for which the activity, negative = inhibition is -4.11% [at 1.12 µM].

On to `Cc1ccccc1Nc1oc(-c2ccccc2)nc1C=Cc1ccccc1`, for which the “activity, negative = inhibition” value was -15.7%.

Consider `COc1ccc2c(c1)[C@H](C=Cc1ccccc1)[C@@H]([C@H](O)CO)O2`, for which the “activity, negative = inhibition” value is -10.8%.

Take `COC(=O)CCCC1=CC2=C(c3ccccc3)C(=O)C(C)(OC(=O)C3CCCC3)C(=O)C2=CN1Cc1ccco1` (stereo not given): the “activity, negative = inhibition” value is -7.15%.

`CCCCCCCC1Cc2ccccc2C(C(C(=O)OC)C(=O)OC)N1C(=O)OC` (stereo not given): the “activity, negative = inhibition” value is -11%.

A further assay can be described thus: qHTS for Inhibitors of Plasmodium falciparum (GB4) proliferation (AID 504315).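 Also: 0% = DMSO vehicle and -100% = 0.29 µM artemisinin control; nearly all actives have a fitted effect of over 50% in size.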 Particulars: P. falciparum GB4 in erythrocytes, SYBR Green DNA, 72 h; series mostly up to 6.7 µM; activity change, negative = inhibition: at the top concentration. In outline:
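Parasite growth measured as SYBR Green DNA fluorescence (ex 485, em 535 nm) after overnight lysis following 72 h culture at 37 °C, 0.3% parasitemia, 2.5% hematocrit. Values normalized against DMSO and 0.29 uM artemisinin controls, with plate-stack correction.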
With `C[C@@H]1CC2CCCC2[C@]2(O1)C(=O)Nc1ccccc12` (stereo not given in full), the “activity change, negative = inhibition” value is 0.592%.

As to `COC1=C(C(=O)c2ccccc2)C(=O)[C@@]2(CC=C(C)C)CC(C#N)C[C@@]1(CC=C(C)C)C2=O` (stereo not given in full), the “activity change, negative = inhibition” value was -16.4%.

`O=S(=O)(CCc1ccccc1)c1nnnn1C1CCCCC1`: the “activity change, negative = inhibition” value is -9.58%.

On to `CC(CCN1CCCc2nc(C)c(C)cc21)=NOC[C@@H](C)[C@H](OCc1ccccc1)C(C)C`, for which the “activity change, negative = inhibition” value was -13.1%.
